The text below walks through data of PubChem BioAssay (NCI).

This is part of a sample that, as a whole, favours compounds with a hit. Of some 83,000 tested, about 20% had one in any assay.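 48-hour exposure, single concentration, 96-well plates; percent growth endpoint where 0 means no net growth. Active: below 10.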 Active and inactive are the calls of the source.

The assay concerns SK-MEL-5 melanoma. Nature of the assay: NCI-60 one-dose screen, 48 h (100 = growth as untreated, 0 = no growth, -100 = all killed). The following applies: 10 µM unless noted.
For `COc1ccc(-n2c(SCC(=O)Nc3ccc(-c4nc5ccccc5[nH]4)cc3)nc3ccccc3c2=O)cc1`, the growth is -7.57% (active).
Under `O=C(Oc1ccc2ccc(=O)oc2c1)c1ccc(Cl)cc1` stands 101% (inactive).
For the molecule `COc1ccc(C(=O)/C=C/c2ccc(OCc3ccc(Cl)cc3)c(OC)c2)cc1OC`, the growth is 55.2% (inactive).
Under `O=C(N/N=C/c1cccs1)c1[nH]c2ccc(Br)cc2c1-c1ccccc1` stands -36.7% (active); under `Cc1cc2nc3c4cc(Cl)ccc4n(CC(=S)NCCN(C)C)c3nc2cc1C`, -10.3% (active).
As to `COc1ccc([C@@H]2c3[nH]c4ccccc4c3CC3C(=O)N(C4CCN(Cc5c(F)cccc5F)CC4)CC(=O)N32)c(OC)c1` (stereo partly drawn), the growth is -9.17% [5.26 µM] (active).
Under `Cc1cc(C(NC(=O)CCCCCNc2cccc3c2C(=O)N(C2CCC(=O)NC2=O)C3=O)c2cccnc2)c(O)c2ncccc12` (stereo not drawn) stands -58.7% (active); under `CC(=NNc1ncnc2ccccc12)c1ccc(S(C)(=O)=O)cc1`, 101% (inactive).
Under `Nc1nc(N)c2c(n1)NC(c1ccc(C(F)(F)F)cc1)CC(c1ccc(Nc3nc(NCCO)nc(Nc4ccc(Cl)cc4)n3)cc1)=N2` (stereo not drawn) stands -92.8% (active).
Turning to `COc1ccc(/C=C2\SC(=Nc3cc(C)[nH]n3)NC2=O)cc1`, the growth is 95.7% (inactive).
Under `Cn1ccnc1C(=O)/C=C/c1ccc(NC(=O)Nc2ccc(Cl)cc2)cc1` stands 91.2% (inactive).
Under `COC(=O)C1CN(S(=O)(=O)/N=C2\NC(=O)NC2=C(Cl)Cl)C1` stands 100% (inactive); under `Nc1nc(N)c2c(n1)NC(c1ccc(F)cc1)CC(c1ccc(Nc3nc(NCCO)nc(Nc4ccc(Cl)cc4)n3)cc1)=N2` (stereo not drawn), -81% (active).
